Laboratory results: PubChem BioAssay
The source made the active and inactive calls.

Legend:
[1] = system: Plasmodium falciparum Sir2 (PF13_0152, Sir2A); assay: pfSir2 binders on small-molecule microarrays, primary screen, biochemical, small-molecule microarray, 635 nm fluorescence (AID 1098); conditions: small-molecule microarray binding, fluorescence 635 nm; higher = more signal;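 note: score merges spot fluorescence intensity with its signal-to-noise ratio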
[2] = small-molecule microarray binders of probe aDKK1, primary screen, biochemical, biotinylated probe, 635/667 nm fluorescence (AID 1099); conditions: higher = more signal;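 note: score merges 667nm spot fluorescence with signal to noise across triplicate slides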
[3] = small-molecule microarray binders of probe aCHRDL2, primary screen, biochemical, biotinylated probe, 635/667 nm fluorescence (AID 1100); conditions: higher = more signal
[4] = splicing luciferase reporter signal modulators, primary screen, spliceosome inhibition project, cell-based, HEK293, splice +/- reporter (AID 1101); conditions: luminescence, 24 h, higher = more signal, called active from +8 up or from −8 down;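 note: HEK293 cells carrying a splicing-competent luciferase reporter gene; test concentration not given here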
[5] = target: Fibroblast growth factor 10 (Homo sapiens) (UniProt O15520); assay: FGF10 binders on small-molecule microarrays, primary screen, biochemical, small-molecule microarray, 635 nm fluorescence (AID 1102); conditions: FGF10 binding, fluorescence 635 nm, higher = more signal
Sequence of Fibroblast growth factor 10 (Homo sapiens) (O15520 whole entry, looked up): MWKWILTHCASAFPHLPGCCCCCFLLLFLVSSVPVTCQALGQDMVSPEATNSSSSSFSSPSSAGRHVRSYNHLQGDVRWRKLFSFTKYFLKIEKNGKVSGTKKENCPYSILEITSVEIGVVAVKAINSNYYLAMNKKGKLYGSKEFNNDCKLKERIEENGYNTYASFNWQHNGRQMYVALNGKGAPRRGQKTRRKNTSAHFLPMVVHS

[6] = system: glycogen synthase kinase-3 (GSK3A per assay name; protocol says GSK3B); assay: GSK3 binders on small-molecule microarrays, primary screen, biochemical, small-molecule microarray, 635 nm fluorescence, GSK3A (AID 1103); conditions: small-molecule microarray binding, fluorescence 635 nm; higher = more signal; note: the record names both GSK3A and GSK3B
[7] = target: Epidermal growth factor receptor (Homo sapiens) (UniProt P00533); assay: EGFR binders on small-molecule microarrays, primary screen, biochemical, small-molecule microarray, 635 nm fluorescence (AID 1104); conditions: EGFR binding, higher = more signal;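 note: score merges 667 nm emission intensity with spot signal to noise over triplicate slides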
Sequence of Epidermal growth factor receptor (Homo sapiens) (P00533 whole entry, looked up): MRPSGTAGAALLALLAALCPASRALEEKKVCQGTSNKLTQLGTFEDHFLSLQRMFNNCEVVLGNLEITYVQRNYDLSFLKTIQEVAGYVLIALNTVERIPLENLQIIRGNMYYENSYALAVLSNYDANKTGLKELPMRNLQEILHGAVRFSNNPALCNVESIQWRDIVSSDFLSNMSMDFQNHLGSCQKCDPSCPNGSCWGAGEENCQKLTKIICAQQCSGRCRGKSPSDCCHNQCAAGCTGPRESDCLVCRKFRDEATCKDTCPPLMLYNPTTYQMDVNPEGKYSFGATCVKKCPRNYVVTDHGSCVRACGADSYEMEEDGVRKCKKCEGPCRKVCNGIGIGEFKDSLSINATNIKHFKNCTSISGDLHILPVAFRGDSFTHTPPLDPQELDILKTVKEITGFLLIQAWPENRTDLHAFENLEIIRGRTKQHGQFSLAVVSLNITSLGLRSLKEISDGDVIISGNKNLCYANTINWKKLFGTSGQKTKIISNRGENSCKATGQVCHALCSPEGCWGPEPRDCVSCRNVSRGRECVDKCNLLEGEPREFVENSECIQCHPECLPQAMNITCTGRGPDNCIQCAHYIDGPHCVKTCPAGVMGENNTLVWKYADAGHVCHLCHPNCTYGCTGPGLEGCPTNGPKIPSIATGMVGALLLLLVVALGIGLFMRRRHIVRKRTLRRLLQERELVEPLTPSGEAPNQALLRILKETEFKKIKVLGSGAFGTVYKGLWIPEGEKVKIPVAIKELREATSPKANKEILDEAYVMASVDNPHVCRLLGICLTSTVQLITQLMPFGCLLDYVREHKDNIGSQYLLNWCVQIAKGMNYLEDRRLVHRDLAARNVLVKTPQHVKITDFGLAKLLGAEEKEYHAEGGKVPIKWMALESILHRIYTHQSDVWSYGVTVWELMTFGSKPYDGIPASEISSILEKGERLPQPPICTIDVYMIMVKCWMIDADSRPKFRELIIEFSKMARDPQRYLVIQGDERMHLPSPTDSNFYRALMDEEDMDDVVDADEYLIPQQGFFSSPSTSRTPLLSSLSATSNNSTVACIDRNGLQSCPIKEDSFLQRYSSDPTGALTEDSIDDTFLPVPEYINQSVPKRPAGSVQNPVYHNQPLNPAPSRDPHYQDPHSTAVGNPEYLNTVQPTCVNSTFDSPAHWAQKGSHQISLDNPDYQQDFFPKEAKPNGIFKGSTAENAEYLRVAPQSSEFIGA

[8] = target: Follistatin-related protein 3 (Homo sapiens) (UniProt O95633); assay: FSTL3 binders on small-molecule microarrays, primary screen, biochemical, small-molecule microarray, 635 nm fluorescence (AID 1105); conditions: FSTL3 binding, higher = more signal;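 note: score merges emission near 667 nm and signal to noise per printed spot across three slides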
Sequence of Follistatin-related protein 3 (Homo sapiens) (O95633 whole entry, looked up): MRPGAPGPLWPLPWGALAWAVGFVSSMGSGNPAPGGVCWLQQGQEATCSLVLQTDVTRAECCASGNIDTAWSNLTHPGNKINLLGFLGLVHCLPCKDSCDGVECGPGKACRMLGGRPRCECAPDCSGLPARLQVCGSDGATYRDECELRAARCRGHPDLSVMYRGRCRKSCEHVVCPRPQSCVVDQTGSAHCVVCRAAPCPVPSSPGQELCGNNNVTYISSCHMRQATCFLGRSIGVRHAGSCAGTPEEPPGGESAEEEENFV

[9] = target: Dickkopf-related protein 1 (Homo sapiens) (UniProt O94907); assay: DKK1 binders on small-molecule microarrays, primary screen, biochemical, small-molecule microarray, 635 nm fluorescence scan (AID 1106); conditions: DKK1 binding, higher = more signal;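 note: score merges emission near 667 nm with signal to noise over three replicate slides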
Sequence of Dickkopf-related protein 1 (Homo sapiens) (O94907 whole entry, looked up): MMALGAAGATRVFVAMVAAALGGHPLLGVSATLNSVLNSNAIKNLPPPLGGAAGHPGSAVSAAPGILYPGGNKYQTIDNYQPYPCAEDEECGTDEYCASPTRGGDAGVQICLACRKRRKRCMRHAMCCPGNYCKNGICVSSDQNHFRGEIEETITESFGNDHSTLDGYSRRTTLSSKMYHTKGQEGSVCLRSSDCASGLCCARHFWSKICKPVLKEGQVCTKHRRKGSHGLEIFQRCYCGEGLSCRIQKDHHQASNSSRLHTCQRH

[10] = system: Inhibin beta A chain (activin A); assay: INHBA (activin A) binders on microarrays, primary screen, biochemical, small-molecule microarray, 635 nm fluorescence scan (AID 1107); conditions: small-molecule microarray binding, higher = more signal;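 note: mouse activin A protein probed at 4.33 µg/mL on printed slides; score merges bound-protein fluorescence near 667 nm with spot signal-to-noise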
[11] = system: Human papillomavirus type 1a protein E7 (residues 44-93); assay: HPV1a E7 fragment binders on microarrays, primary screen, biochemical, small-molecule microarray, residues 44-93, 635 nm fluorescence (AID 1108); conditions: small-molecule microarray binding, fluorescence 635 nm; higher = more signal;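 note: E7 fragment applied at 1 µg/mL in TBST for 1 h at 4 C; score combines spot fluorescence with its signal to noise ratio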
[12] = modulators of HCV replicon luciferase signal, primary screen, HCV replication inhibitor project, Huh7 cells, luciferase reporter (AID 1109); conditions: 48 h, higher = more signal;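 note: huh7 hepatoma cells harbouring a luciferase neomycin HCV replicon reporter; luciferase luminescence as measure of HCV replicon replication; test concentration not given here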
[13] = target: Left-right determination factor 2 (Homo sapiens) (UniProt O00292); assay: LEFTY2 binders on small-molecule microarrays, primary screen, biochemical, small-molecule microarray, 635 nm fluorescence scan (AID 1110); conditions: LEFTY2 binding, higher = more signal
Sequence of Left-right determination factor 2 (Homo sapiens) (O00292 whole entry, looked up): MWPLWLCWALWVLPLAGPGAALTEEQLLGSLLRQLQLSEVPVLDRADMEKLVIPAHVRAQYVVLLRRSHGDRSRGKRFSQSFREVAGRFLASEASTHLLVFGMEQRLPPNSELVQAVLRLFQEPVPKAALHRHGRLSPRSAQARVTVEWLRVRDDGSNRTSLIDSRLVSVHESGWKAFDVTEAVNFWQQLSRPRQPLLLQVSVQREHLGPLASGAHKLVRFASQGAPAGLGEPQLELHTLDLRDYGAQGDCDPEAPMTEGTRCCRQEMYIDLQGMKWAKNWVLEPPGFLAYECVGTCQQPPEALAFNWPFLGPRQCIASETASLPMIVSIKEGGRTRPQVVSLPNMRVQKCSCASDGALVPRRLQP

[14] = target: Calmodulin-1 (Homo sapiens) (UniProt P0DP23); assay: CALM1 binders on microarrays, EGTA buffer, profiling panel, biochemical, small-molecule microarray, Cy5-labelled CALM1 (AID 1111); conditions: Cy5-CALM1 binding fluorescence, higher = more signal;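 note: labelled calmodulin applied in Tris saline Tween buffer holding calcium plus EGTA and DTT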
[15] = target: Calmodulin-1 (Homo sapiens) (UniProt P0DP23); assay: calcium-bound CALM1 binders on microarrays, profiling panel, artefact control for SMM control-protein annotation, biochemical, small-molecule microarray, Cy5-labelled CALM1, plus calcium (AID 1112); conditions: Cy5-CALM1 binding fluorescence, higher = more signal;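 note: score merges spot fluorescence with signal to noise from triplicate slides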
[16] = small-molecule microarray binders of probe aWnt5a, primary screen, biochemical, biotinylated probe, 635/667 nm fluorescence (AID 1113); conditions: higher = more signal;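 note: score merges 667 nm fluorescence intensity with signal-to-noise per printed feature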
[17] = small-molecule microarray binders of probe aShh, primary screen, biochemical, biotinylated probe, 635/667 nm fluorescence (AID 1114); conditions: higher = more signal;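 note: probe is biotin-labelled aShh protein from a stem cell growth factor screen; measures binding of labelled protein to compounds printed on the slide; score merges feature fluorescence at 667 nm with signal-to-noise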
[18] = small-molecule microarray binders of probe aNog, primary screen, biochemical, biotinylated probe, 635/667 nm fluorescence (AID 1115); conditions: higher = more signal;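 note: probe is biotinylated aNog protein used at 0.15 µg/mL for 1 h at 4 C; z-score combines 667 nm fluorescence of each spot with its signal to noise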
[19] = target: Torsin-1A-interacting protein 1 (Homo sapiens) (UniProt Q5JTV8); assay: LAP1 binders from COS7 cell lysate, primary screen, small-molecule microarray, 635/667 nm fluorescence (AID 1116); conditions: COS7-hLAP1 lysate binding, 635 nm fluorescence, higher = more signal
Sequence of Torsin-1A-interacting protein 1 (Homo sapiens) (Q5JTV8 whole entry, looked up): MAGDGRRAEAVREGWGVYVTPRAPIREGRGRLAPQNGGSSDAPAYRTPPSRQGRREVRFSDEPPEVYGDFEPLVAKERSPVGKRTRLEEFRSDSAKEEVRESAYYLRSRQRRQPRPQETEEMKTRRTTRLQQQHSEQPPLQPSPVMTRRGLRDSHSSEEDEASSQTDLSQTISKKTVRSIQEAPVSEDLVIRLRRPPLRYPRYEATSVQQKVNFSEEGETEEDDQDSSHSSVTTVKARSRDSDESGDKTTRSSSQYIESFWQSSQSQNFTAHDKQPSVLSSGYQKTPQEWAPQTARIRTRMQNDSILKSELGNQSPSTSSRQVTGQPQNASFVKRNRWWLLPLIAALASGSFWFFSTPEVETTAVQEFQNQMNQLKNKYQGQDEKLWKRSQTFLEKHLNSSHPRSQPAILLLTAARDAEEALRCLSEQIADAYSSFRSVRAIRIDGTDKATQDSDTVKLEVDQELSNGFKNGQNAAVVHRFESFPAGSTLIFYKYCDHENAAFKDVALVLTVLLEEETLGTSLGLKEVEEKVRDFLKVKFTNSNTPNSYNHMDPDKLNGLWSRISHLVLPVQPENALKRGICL

[20] = target: Alpha-bungarotoxin (Bungarus multicinctus) (UniProt P60615); assay: alpha-bungarotoxin binders on microarray, profiling panel, artefact control for SMM control protein annotation, biochemical, small-molecule microarray, Alexa647 label, 635/667 nm fluorescence (AID 1117); conditions: alpha-BTX-A647 binding fluorescence, higher = more signal
Sequence of Alpha-bungarotoxin (Bungarus multicinctus) (P60615 whole entry, looked up): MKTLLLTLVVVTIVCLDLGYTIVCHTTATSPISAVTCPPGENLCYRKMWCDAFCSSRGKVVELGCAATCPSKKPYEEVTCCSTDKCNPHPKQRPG

| Structure (SMILES) | composite z-score [1] | composite z-score [2] | composite z-score [3] | z-score [4] | composite z-score [5] | composite z-score [6] | composite z-score [7] | composite z-score [8] | composite z-score [9] | composite z-score [10] | composite z-score [11] | z-score [12] | composite z-score [13] | composite z-score [14] | composite z-score [15] | composite z-score [16] | composite z-score [17] | composite z-score [18] | composite z-score [19] | composite z-score [20] |
| --- | --- | --- | --- | --- | --- | --- | --- | --- | --- | --- | --- | --- | --- | --- | --- | --- | --- | --- | --- | --- |
| CC(C)N1C(=O)c2ccccc2[C@@H](C(=O)NCC(F)(F)F)[C@@H]1c1ccc(CO)cc1 | 0.861 | -0.0674 | 0.53 | 0.655 (inactive) | -0.746 | -0.871 | -0.318 | -0.464 | -0.459 | 0.935 | 0.124 | 0.568 | 0.0101 | -0.257 | -0.224 | -0.0334 | -0.0626 | 0.128 | 0.287 | -0.143 |
| C=C(CCCC)/C(=C/C[C@H](OC(C)=O)c1cccc(OCCO)c1)c1cnc2ccccc2c1 | 0.989 | -0.149 | -0.0497 | -0.142 (inactive) | -0.252 | -0.31 | 0.228 | 0.234 | 0.0193 | 1.83 | -0.114 | -2.3 | -0.234 | -0.437 | -0.896 | -0.0684 | 0.0723 | 0.0664 | 0.558 | 0.387 |
| CCC(CC)C(O)C1C=CC2C(=O)N(c3ccccc3)C(=O)C2N1Nc1ccccc1F (stereo not given) | 1.17 | 0.373 | 0.481 | -0.115 (inactive) | 0.412 | 0.554 | 0.0005 | 0.226 | -0.445 | 0.704 | 1.2 | -0.171 | -0.527 | 0.189 | 0.25 | 0.612 | -0.214 | 0.53 | 0.447 | 1.39 |
| C=C(COC)C(=O)CC[C@@H](OC(=O)c1ccccc1-c1ccccc1C(=O)O)c1ccc(OCCO)cc1 | 0.398 | -0.321 | 0.0721 | 0.833 (inactive) | 0.983 | -0.278 | -0.487 | 0.684 | 0.0668 | 1.08 | -0.0675 | -1.88 | 0.079 | -0.601 | -0.942 | -0.145 | -0.304 | 0.338 | 1.21 | -0.0978 |
| O=C1C2C=CC(C(O)c3ccc([N+](=O)[O-])cc3)N(Nc3ccccc3F)C2C(=O)N1c1ccccc1 (stereo not given) | 1.22 | 0.912 | 0.941 | 1.02 (inactive) | 0.436 | 0.351 | -0.0558 | 0.313 | -0.516 | 0.941 | 0.395 | -0.288 | -0.303 | 0.865 | 0.378 | 0.0919 | 0.0442 | 1.01 | 1.55 | 1.06 |
| CN1C(=O)C2C(C1=O)C1C=C(CCCO)C2C(C2CC2)N1Cc1cccc(OC(F)(F)F)c1 (stereo not given) | 1.79 | -0.656 | 0.512 | -0.511 (inactive) | -0.268 | 0.393 | -0.783 | 0.0703 | -0.521 | 0.722 | 1.4 | -1.4 | -0.306 | 0.807 | 0.951 | -0.0944 | -0.0709 | -0.0964 | 1.56 | 0.786 |
| COC(=O)[C@@]1(Cc2ccc(OC)cc2)[C@H]2c3cc(C(=O)N4CCCC4)n(Cc4ccc(Cl)c(C(F)(F)F)c4)c3C[C@H]2CN1C(=O)c1ccccc1 | 1.38 | 1.62 | 1.23 | -0.75 (inactive) | 0.927 | 1.27 | -0.02 | 1.36 | -0.428 | 0.822 | 1.47 | -2 | 0.0524 | 2.74 | 1.35 | 0.207 | 0.165 | 2.07 | 1.98 | 1.62 |
| COc1ccc([Si](C)(C)[C@@H]2[C@@H](CC(=O)N(CCO)Cc3ccccc3)O[C@]3(C(=O)N(Cc4ccc(I)cc4)c4ccccc43)[C@H]2C)cc1 | 0.625 | 0.346 | 0.351 | -2.35 (inactive) | 1.1 | 0.301 | 1.03 | 1.37 | 1.2 | 1.58 | 0.684 | -4.03 | 0.792 | 1.61 | 0.54 | -0.0718 | 0.531 | -0.0815 | 1.23 | 0.375 |
| COc1ccc([Si](C)(C)[C@H]2[C@H](CC(=O)N3Cc4ccccc4C[C@H]3CO)O[C@@]3(C(=O)N(C)c4c(Br)cc(C)cc43)[C@@H]2C)cc1 | 0.842 | -0.149 | -0.246 | -1.97 (inactive) | 1.19 | 0.332 | 0.552 | 1.09 | 0.474 | 0.96 | 1.31 | -5.13 | 0.205 | 0.0634 | -0.113 | -0.102 | -0.164 | -0.238 | 0.656 | 0.803 |
| O=C(NC1CC1)[C@@H]1c2ccccc2C(=O)N(CC23CC4CC(CC(C4)C2)C3)[C@H]1c1ccc(CO)cc1 | 0.728 | -0.226 | -0.0162 | -0.724 (inactive) | 1.41 | 1.32 | 1.03 | 1.43 | 1.28 | 0.372 | 1.36 | -1.22 | 1.13 | 0.609 | -0.657 | -0.096 | -0.138 | -0.541 | 0.755 | 0.428 |
| CCCC[C@H]1OB(O)C[C@H]2C1=C(COc1ccccc1)C[C@H]1C(=O)C=CC(=O)[C@H]12 | 0.268 | 1.07 | -0.56 | -0.171 (inactive) | 0.638 | 0.474 | 0.286 | 1.02 | 0.966 | 0.825 | 0.0194 | -1.36 | 0.406 | -0.415 | -0.68 | -0.152 | -0.283 | -0.295 | 0.0135 | -0.388 |
| C#CCN1[C@@H](Cc2ccccc2)C(=O)O[C@H](Cc2ccccc2)[C@@H]1/C=C/C1CC1 | 0.345 | -0.251 | -0.505 | -0.29 (inactive) | 0.209 | 0.524 | -0.333 | 0.22 | 0.156 | 0.781 | 0.805 | -2.28 | 0.137 | -0.63 | -0.717 | -0.118 | -0.0337 | -0.196 | 0.436 | 0.456 |
| CC(C)N1C(=O)c2ccccc2[C@](C)(C(=O)NCC(F)(F)F)[C@@H]1c1ccc(CO)cc1 | 0.0632 | 0.698 | 1.06 | 0.88 (inactive) | -1.28 | -0.907 | -0.333 | -0.961 | -0.693 | 0.177 | -0.39 | 0.164 | -1.41 | -0.625 | 0.179 | 0.0031 | -0.153 | 0.543 | 0.716 | -0.573 |
| O=C(NCC(O)CO)[C@@]1(CCS(=O)(=O)c2ccccc2)N=C(c2ccc(OCCCO)cc2)O[C@H]1c1ccccc1 (stereo not given in full) | 1.11 | 1.27 | 0.985 | -0.809 (inactive) | 0.303 | 0.235 | -0.928 | -0.555 | -1.1 | 0.801 | 1.47 | 0.0294 | -1.15 | 1.51 | 1.14 | 0.0676 | 0.181 | 0.0574 | 2.55 | 3.32 |
| COc1ccc([Si](C)(C)[C@H]2[C@H](CC(=O)N3CCC[C@H]3CO)O[C@@]3(C(=O)N(Cc4ccc(N5CCCCC5=O)cc4)c4ccccc43)[C@@H]2C)cc1 | 1.17 | -0.28 | -0.466 | -1.16 (inactive) | 1.18 | 1.09 | 0.639 | 1.23 | 0.863 | 0.704 | 1.4 | -1.46 | 0.721 | 0.441 | -0.393 | -0.0239 | 0.0639 | 1.32 | 1.15 | 1.62 |
| COC(=O)[C@@]1(Cc2ccccc2)[C@H]2c3cc(C(=O)N(C)C)n(CCSC(=N)N)c3C[C@H]2CN1C(=O)c1ccccc1 | 1.16 | 0.743 | 1 | 0.61 (inactive) | -0.315 | -0.102 | -0.649 | -0.406 | -1.49 | 1.01 | -0.98 | -0.588 | -0.76 | 0.96 | 0.0575 | -0.0006 | -0.138 | 1.39 | 3.21 | -0.351 |
